The text below walks through data of PubChem BioAssay.

Molecules are shown by their SMILES. Active and inactive are the calls of the source.

One test deals with Albumin (Bos taurus) (UniProt P02769). Nature of the test: bovine serum albumin binders on microarray, profiling panel, artefact control for SMM control protein annotation, biochemical, small-molecule microarray, Alexa647 label, 635/667 nm fluorescence (AID 1118).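 Note: score merges 667 nm emission intensity and signal-to-noise per printed compound spot.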 The conditions noted are these: BSA-A647 binding, fluorescence 635 nm, higher = more signal.
The nature of test [1]: small-molecule microarray binders of probe aXIP, primary screen, biochemical, NeuroSMM set, 635/667 nm fluorescence (AID 1119).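 Note: probe is the protein aXip251-270 applied at 1 µg/mL to compound-printed slides; binding of probe to printed compounds measured as 667 nm fluorescence plus signal to noise.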 Conditions: higher = more signal, called active from +8 up or from −8 down.
A short description of test [2]: small-molecule binders of probe aNOTCH3, primary screen, biochemical, small-molecule microarray, 635/667 nm fluorescence (AID 1120).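 Note: probe is a biotin-tagged antibody raised against NOTCH3 rather than NOTCH3 protein; score merges spot fluorescence near 667 nm with spot signal to noise.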 The conditions noted are these: higher = more signal.
Test [3] in a line: small-molecule binders of probe aNOTCH2, primary screen, biochemical, small-molecule microarray, 635/667 nm fluorescence (AID 1121).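 Note: score merges feature fluorescence read at 667 nm with its signal to noise.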 The conditions noted are these: higher = more signal.
In test [4] the target is Carbonic anhydrase 2 (Homo sapiens) (UniProt P00918). In words: CAII small-molecule binders, profiling panel, biochemical, small-molecule microarray, Alexa647-labelled CAII (AID 1122). Conditions: CAII-A647 binding fluorescence, higher = more signal.
A short description of test [5]: COS7 lysate on small-molecule microarray, probe aHis, 635 nm (AID 1123).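 Note: z-score combines 667nm fluorescence intensity with signal-to-noise per printed compound spot.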 Conditions: COS7 cell lysate, fluorescence, higher = more signal.
Test [6] is described as follows: compound binding in COS7 lysate, probe aLAP1, primary screen, cell lysate, small-molecule microarray (AID 1124).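 Note: lysate comes from COS7 cells expressing LAP1 and is applied at 0.3 µg/mL; score merges spot fluorescence near 667 nm with signal-to-noise over triplicate slides.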 Conditions: probe aLAP1, fluorescence, higher = more signal.
The next test relates to Sam68 (KHDRBS1). Nature of the test: Sam68 small-molecule binders, primary screen, biochemical, small-molecule microarray, 635 nm fluorescence (AID 1125).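 Note: score merges 667 nm channel intensity with signal to noise over triplicate slides.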 Conditions: small-molecule microarray binding, higher = more signal.
For test [7], the system named is Chordin-like protein 2 (CHRDL2). Nature of the test: CHRDL2 small-molecule binders, primary screen, biochemical, small-molecule microarray, 635 nm fluorescence (AID 1126).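 Note: printed compound slides probed with Chrdl2 protein at 4 µg/mL for 1 h at 4 C; score merges 667 nm emission intensity with signal to noise over three replicate slides.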 Conditions: small-molecule microarray binding, fluorescence 635 nm; higher = more signal.
Test [8] deals with Concanavalin-A (Canavalia ensiformis) (UniProt P02866). Nature of the test: ConA small-molecule binders, primary screen, artefact control for SMM control protein annotation, biochemical, small-molecule microarray, Alexa647 label, 635 nm (AID 1127).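 Note: z combines 667 nm emission intensity with signal-to-noise across three replicate slides.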 The conditions noted are these: ConA-A647 binding fluorescence, higher = more signal.
Test [9] in a line: anti-His antibody binders, primary screen, artefact control for SMM control protein annotation, biochemical, small-molecule microarray, 635 nm fluorescence (AID 1128).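 Note: score merges feature fluorescence with signal-to-noise for each printed compound spot.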 Conditions: anti-His Alexa647 antibody binding, higher = more signal.
The test system of test [10] is Human papillomavirus type 1a E7 protein (residues 1-88). In words: HPV1a E7 small-molecule binders, primary screen, biochemical, small-molecule microarray, residues 1-88, 635 nm (AID 1129). The conditions noted are these: small-molecule microarray binding, fluorescence 635 nm; higher = more signal.
Test [11] has as its target Focal adhesion kinase 1 (Homo sapiens) (UniProt Q05397). Nature of the test: small-molecule microarray binders of FAK, primary screen, biochemical, 635/667 nm fluorescence, BSA, DTT (AID 1130).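 Note: composite of spot emission at 667 nm and signal to noise over triplicate slides.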 Conditions: PTK2 binding, 635 nm fluorescence, higher = more signal.
Test [12] concerns Fibrinogen (Alexa647-labelled). Nature of the test: fibrinogen binders on compound microarrays, profiling panel, artefact control for SMM control-protein annotation, biochemical, small-molecule microarray, 635/667 nm fluorescence (AID 1131).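 Note: z-score merges 667 nm fluorescence with per-spot signal-to-noise over triplicate slides.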 The conditions noted are these: fibrinogen-A647 binding fluorescence, higher = more signal.
Test [13] addresses Follistatin (Homo sapiens) (UniProt P19883). In words: follistatin binders on small-molecule microarrays, primary screen, biochemical, small-molecule microarray, 635/667 nm fluorescence (AID 1132). Conditions: FST binding, 635 nm fluorescence, higher = more signal.
Test [14] deals with Fibroblast growth factor 2 (Homo sapiens) (UniProt P09038). In words: FGF2 binders on small-molecule microarrays, primary screen, biochemical, small-molecule microarray, 635/667 nm fluorescence (AID 1133). Conditions: small-molecule microarray binding, FGF2, fluorescence 635/667; higher = more signal.
Test [15] is described as follows: mitochondrial membrane potential change in A549 cells, profiling panel, cell-based, JC-1 fluorescence, basal, 24 h, 100 nL (AID 1138).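 Note: A549 lung adenocarcinoma cells under basal conditions with no added stimulus; test concentration not given here.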 Conditions: higher = more signal.
A further test has as its system Lefty1. In words: Lefty1 binders on small-molecule microarrays, primary screen, biochemical, small-molecule microarray, 635/667 nm fluorescence (AID 1139). The conditions noted are these: small-molecule microarray binding, fluorescence 635/667; higher = more signal.
Test [16] relates to wheat germ agglutinin (Triticum aestivum), Alexa647-labelled. Nature of the test: wheat germ agglutinin binders on compound microarrays, profiling panel, artefact control for SMM control-protein annotation, biochemical, small-molecule microarray, 635/667 nm fluorescence (AID 1140).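 Note: score merges 667 nm feature emission with signal to noise over triplicate slides.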 The conditions noted are these: WGA-A647 binding, 635 nm fluorescence, higher = more signal.
For test [17], the target named is Luciferin 4-monooxygenase (Photinus pyralis) (UniProt P08659). Nature of the test: firefly luciferase enzyme inhibitors, primary screen, biochemical, luminescence, purified enzyme, 2006 set (AID 1141).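 Note: cell-free assay with purified firefly luciferase at 100 ng per well in PBS; test concentration not given here.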 The conditions noted are these: SteadyGlo luminescence, 30 min, higher = more signal, called active from +8 up or from −8 down.
Chain of Luciferin 4-monooxygenase (Photinus pyralis) (P08659 whole entry, looked up): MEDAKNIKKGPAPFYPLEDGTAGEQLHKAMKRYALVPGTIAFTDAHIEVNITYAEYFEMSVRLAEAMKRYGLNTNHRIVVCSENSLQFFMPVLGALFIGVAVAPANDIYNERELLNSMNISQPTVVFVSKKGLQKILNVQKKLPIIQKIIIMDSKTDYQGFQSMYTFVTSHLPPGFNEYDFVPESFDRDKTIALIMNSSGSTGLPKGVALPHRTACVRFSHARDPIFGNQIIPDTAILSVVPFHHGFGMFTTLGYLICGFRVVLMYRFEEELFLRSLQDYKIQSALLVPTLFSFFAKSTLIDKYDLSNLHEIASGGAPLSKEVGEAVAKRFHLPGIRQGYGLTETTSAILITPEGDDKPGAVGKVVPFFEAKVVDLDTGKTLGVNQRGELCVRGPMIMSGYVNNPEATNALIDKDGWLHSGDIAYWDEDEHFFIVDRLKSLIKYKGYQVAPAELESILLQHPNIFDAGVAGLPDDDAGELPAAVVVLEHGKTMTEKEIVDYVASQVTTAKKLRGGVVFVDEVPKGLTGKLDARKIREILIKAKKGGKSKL

Chain of Fibroblast growth factor 2 (Homo sapiens) (P09038 whole entry, looked up): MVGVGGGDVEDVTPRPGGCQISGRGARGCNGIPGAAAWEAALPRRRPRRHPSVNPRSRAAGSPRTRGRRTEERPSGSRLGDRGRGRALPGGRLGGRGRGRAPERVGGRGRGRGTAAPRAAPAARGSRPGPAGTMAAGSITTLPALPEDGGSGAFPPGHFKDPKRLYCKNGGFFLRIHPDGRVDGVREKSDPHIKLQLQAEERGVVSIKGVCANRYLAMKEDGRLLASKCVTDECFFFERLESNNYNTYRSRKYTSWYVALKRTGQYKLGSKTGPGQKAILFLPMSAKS
Chain of Concanavalin-A (Canavalia ensiformis) (P02866 whole entry, looked up): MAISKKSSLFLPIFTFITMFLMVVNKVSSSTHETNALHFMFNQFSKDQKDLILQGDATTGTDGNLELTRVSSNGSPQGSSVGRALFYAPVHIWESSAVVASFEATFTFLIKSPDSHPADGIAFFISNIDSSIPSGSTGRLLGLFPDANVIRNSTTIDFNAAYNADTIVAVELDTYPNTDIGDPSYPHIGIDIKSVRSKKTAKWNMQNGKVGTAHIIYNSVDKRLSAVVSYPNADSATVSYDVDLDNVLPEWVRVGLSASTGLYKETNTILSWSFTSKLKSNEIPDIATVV
Chain of Follistatin (Homo sapiens) (P19883 whole entry, looked up): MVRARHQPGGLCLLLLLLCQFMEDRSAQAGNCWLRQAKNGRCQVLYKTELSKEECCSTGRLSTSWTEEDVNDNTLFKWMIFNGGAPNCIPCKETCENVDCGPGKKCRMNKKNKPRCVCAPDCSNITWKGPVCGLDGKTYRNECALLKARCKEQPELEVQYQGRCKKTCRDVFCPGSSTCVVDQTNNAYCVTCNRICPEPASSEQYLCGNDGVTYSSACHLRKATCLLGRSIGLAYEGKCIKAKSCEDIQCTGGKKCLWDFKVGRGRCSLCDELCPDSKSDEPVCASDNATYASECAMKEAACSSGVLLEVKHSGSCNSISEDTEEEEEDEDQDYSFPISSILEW
Chain of Albumin (Bos taurus) (P02769 whole entry, looked up): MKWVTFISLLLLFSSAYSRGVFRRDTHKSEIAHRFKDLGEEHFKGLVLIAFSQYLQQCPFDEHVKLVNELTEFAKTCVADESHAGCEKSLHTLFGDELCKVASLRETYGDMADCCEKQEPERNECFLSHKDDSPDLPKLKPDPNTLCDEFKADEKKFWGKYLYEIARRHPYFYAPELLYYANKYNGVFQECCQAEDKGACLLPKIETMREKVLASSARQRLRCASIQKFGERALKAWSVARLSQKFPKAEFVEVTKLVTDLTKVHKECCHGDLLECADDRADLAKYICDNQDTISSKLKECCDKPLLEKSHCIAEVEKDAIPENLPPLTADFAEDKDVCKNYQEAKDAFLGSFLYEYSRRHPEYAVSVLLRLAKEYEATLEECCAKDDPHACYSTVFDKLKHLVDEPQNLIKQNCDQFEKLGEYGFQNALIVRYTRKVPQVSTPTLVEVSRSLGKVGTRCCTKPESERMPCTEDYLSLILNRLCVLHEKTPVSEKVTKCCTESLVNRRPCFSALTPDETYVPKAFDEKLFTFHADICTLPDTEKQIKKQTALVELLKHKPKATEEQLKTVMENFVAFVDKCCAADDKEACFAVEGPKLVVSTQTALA
Chain of Focal adhesion kinase 1 (Homo sapiens) (Q05397 whole entry, looked up): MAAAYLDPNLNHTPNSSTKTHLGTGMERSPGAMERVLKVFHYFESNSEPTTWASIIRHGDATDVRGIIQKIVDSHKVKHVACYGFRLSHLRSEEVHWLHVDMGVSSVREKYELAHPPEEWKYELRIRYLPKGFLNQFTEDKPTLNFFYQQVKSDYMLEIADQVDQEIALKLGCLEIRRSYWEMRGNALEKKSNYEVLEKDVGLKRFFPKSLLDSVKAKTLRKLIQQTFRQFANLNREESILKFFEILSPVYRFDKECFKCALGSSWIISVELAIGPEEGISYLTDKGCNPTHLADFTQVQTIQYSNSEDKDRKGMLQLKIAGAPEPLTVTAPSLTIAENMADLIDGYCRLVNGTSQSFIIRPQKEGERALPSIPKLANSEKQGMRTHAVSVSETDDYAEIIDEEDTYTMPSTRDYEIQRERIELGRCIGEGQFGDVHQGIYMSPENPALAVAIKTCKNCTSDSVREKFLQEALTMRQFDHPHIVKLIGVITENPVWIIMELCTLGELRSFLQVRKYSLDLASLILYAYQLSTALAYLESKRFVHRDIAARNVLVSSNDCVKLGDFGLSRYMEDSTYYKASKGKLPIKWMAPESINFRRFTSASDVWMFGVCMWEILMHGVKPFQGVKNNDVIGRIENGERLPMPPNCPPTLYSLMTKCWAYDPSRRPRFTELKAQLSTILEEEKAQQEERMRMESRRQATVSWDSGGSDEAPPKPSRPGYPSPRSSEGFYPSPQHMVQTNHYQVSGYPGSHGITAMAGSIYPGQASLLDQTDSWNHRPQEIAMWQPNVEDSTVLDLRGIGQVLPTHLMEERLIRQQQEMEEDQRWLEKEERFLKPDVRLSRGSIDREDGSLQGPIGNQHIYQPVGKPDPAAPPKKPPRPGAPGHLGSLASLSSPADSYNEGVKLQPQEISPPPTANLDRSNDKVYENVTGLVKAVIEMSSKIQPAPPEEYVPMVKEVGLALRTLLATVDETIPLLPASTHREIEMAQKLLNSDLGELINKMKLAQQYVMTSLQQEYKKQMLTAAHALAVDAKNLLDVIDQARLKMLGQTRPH

For `COc1ccc(O[C@H]2C=C[C@@H](C#Cc3ccccc3)O[C@@H]2CO)cc1`, the composite z-score with Albumin (Bos taurus) is 0.271; in [2], -0.0932; in test [3] it was 0.113; in test [4], 0.314; in [5] it was 0.962; in test [6], 0.0803. The composite z-score is -0.006 in the test on Sam68 (KHDRBS1); 0.176 in [7]; 0.869 in [8]; -0.0687 in test [9]; 0.071 in test [10]; 0.0306 in test [11]. Further, the composite z-score was determined as 0.744 in test [12]; 0.365 in test [13]; 0.0738 in test [14]; 0.71 with Lefty1; 0.48 in test [16]. Besides, the composite Z-score in [1] was 0.446 (inactive). In addition, the z-score in test [15] was 0.511; in test [17], -1.67 (inactive).

As to `CC(=O)OC[C@H]1O[C@H](CC=NO[C@@H](C)c2cn([C@H](CO)Cc3ccccc3)nn2)C=C[C@@H]1OC(C)=O`, the composite z-score with Albumin (Bos taurus) was 0.447; in test [2], 0.0517; in test [3], -0.0798; in [4], 0.342; in [5], 1.34; in [6] it was 0.0198. Moreover, the composite z-score with Sam68 (KHDRBS1) was 0.987; in test [7] it was 0.394; in test [8], 0.506; in test [9], -0.0515; in test [10] it was 0.656; in test [11] it was -0.0806. For the same compound, the composite z-score in [12] amounted to 0.827; in test [13], 0.679; in test [14] it was 0.45; in the test on Lefty1, 1.05; in test [16], 0.233. Moreover, the composite Z-score in test [1] was 0.0225 (inactive). For the same compound, the z-score is -1.56 in test [15] and 1.36 (inactive) in test [17].

`C[C@H]1CC[C@H]2C(=O)O[C@H](CO)CN2[C@@H]1c1ccc(Br)cc1`: the composite z-score is 0.167 with Albumin (Bos taurus); 0.0081 in test [2]; -0.124 in test [3]; -0.11 in [4]; -0.0346 in test [5]; 0.0438 in test [6]. Also, the composite z-score was 0.424 with Sam68 (KHDRBS1); 0.229 in [7]; -0.453 in test [8]; -0.15 in test [9]; 0.015 in test [10]; 0.638 in test [11]. Moreover, the composite z-score was 0.0011 in [12]; 0.0723 in test [13]; 0.103 in [14]; 0.353 with Lefty1; -0.004 in [16]. The composite Z-score in test [1] is 0.436 (inactive). Further, the z-score was 0.69 in test [15] and -0.19 (inactive) in test [17].

Turning to `CC(=O)OC[C@H]1O[C@H](C#CCCc2ccccc2)C=C[C@@H]1OC(C)=O`, the composite z-score was 0.829 with Albumin (Bos taurus); 0.106 in test [2]; -0.0727 in test [3]; 0.376 in test [4]; 2.2 in [5]; -0.332 in [6]. For the same compound, the composite z-score with Sam68 (KHDRBS1) is 0.179; in [7], 0.697; in test [8], 0.127; in test [9], 0.538; in [10] it was -0.417; in test [11], -0.34. For the same compound, the composite z-score was 0.884 in [12]; 0.518 in test [13]; 0.461 in [14]; 1.22 in the test on Lefty1; -0.225 in [16]. Moreover, in test [1], the composite Z-score is -0.399 (inactive). Moreover, the figures for the z-score in test [15] and in test [17] were 0.0303 and -0.97 (inactive), respectively.

Take `CO[C@H]1COC(=O)[C@H](CCSC)NC(=O)CC=C[C@@H](C)[C@H](OC)COC(=O)[C@@H](OCc2ccccc2)C=C[C@@H]1C`: the composite z-score in the test with Albumin (Bos taurus) was -0.798; in test [2], -0.043; in test [3], -0.153; in test [4], -0.173; in test [5], -0.919; in test [6], 0.0916. Further, the composite z-score was 0.835 in the test with Sam68 (KHDRBS1); 1.45 in [7]; -0.257 in [8]; 0.657 in test [9]; 0.116 in test [10]; -0.0918 in test [11]. Further, the composite z-score in [12] was -0.84; in test [13], 1.23; in [14] it was 0.689; with Lefty1 it was 1.3; in test [16] it was -0.36. In addition, the composite Z-score in test [1] is 1.04 (inactive). Further, the z-score in test [15] was -1.19; in test [17] it was 1.28 (inactive).
